An excerpt weighted towards active compounds, which were near 2.8% of everything screened.
PI5P4K alpha inh – qHTS for Inhibitors of phosphatidylinositol 5-phosphate 4-kinase (PI5P4K); Phosphatidylinositol 5-phosphate 4-kinase type-2 alpha (Homo sapiens), P48426; PI5P4Kalpha enzyme, ADP-Glo luminescence, 60 min; hits give low values; max response, %; hit rate 1.2% among 330,000; active means max response of -50% or lower; inconclusive means between -30% and -50%; inactive means -30% or higher; further: value at the top dose of about 77 µM; on the % scale 0 is the no-effect control and ±100 the full control effect
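ADP-Glo luminescence end-point read after a 60 min room-temperature kinase reaction of PI5P4Kalpha plus substrate, initiated with ATP at 5 microM final. Buffer: 0.038 M HEPES pH 7.4, EGTA, 0.1% CHAPS, 5% DMSO.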
POLI inh – qHTS for Inhibitors of Polymerase Iota. Pol iota fluorescent replication assay, 10 min. AID 588590, 2011. Potency, µM (titrated, usually from 115 µM), for the others: top-dose activity, negative = inhibition, hits mostly inhibitors. DNA polymerase iota (Homo sapiens), Q9UNA4. hit rate 1% among 390,000; further: potency means the concentration at half of the fitted maximal effect
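Fluorescent replication assay read twice, at 0 min and 10 min after adding 50 nM (final) substrate. Enzyme (10 nM) and compounds were first incubated 15 min at room temperature; enzyme-free buffer wells were negative controls.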
Pol eta inh-1 – qHTS for Inhibitors of Polymerase Eta; DNA polymerase eta (Homo sapiens), Q9Y253; recombinant Pol eta, fluorescent DNA replication assay; hit rate 1.2% among 390,000; Potency, µM (series often up to 114 µM), without a hit: at the top dose activity change, negative = inhibition, most hits filed as inhibitors; further: potency means the concentration at half of the fitted maximal effect; on the % scale 0 is the no-effect control and ±100 the full control effect
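Pol eta (10 nM) was preincubated with compounds for 15 min at room temperature, after which fluorescent replication substrate (50 nM final) was added to start the reaction. Fluorescence was read kinetically at 0 and 10 min.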
Pol kappa inh-1 – qHTS for Inhibitors of Polymerase Kappa. AID 588579, 2011. purified Pol kappa, fluorescent DNA synthesis assay, 10 min. hit rate 0.53% among 400,000. Potency, µM (top dose mostly 107 µM), inactives show at the highest dose activity, negative = inhibition, most hits filed as inhibitors. DNA polymerase kappa (Homo sapiens), Q9UBT6; further: potency means the concentration at half of the fitted maximal effect; on the % scale 0 is the no-effect control and ±100 the full control effect
Target sequence (Q9UBT6 whole entry, looked up): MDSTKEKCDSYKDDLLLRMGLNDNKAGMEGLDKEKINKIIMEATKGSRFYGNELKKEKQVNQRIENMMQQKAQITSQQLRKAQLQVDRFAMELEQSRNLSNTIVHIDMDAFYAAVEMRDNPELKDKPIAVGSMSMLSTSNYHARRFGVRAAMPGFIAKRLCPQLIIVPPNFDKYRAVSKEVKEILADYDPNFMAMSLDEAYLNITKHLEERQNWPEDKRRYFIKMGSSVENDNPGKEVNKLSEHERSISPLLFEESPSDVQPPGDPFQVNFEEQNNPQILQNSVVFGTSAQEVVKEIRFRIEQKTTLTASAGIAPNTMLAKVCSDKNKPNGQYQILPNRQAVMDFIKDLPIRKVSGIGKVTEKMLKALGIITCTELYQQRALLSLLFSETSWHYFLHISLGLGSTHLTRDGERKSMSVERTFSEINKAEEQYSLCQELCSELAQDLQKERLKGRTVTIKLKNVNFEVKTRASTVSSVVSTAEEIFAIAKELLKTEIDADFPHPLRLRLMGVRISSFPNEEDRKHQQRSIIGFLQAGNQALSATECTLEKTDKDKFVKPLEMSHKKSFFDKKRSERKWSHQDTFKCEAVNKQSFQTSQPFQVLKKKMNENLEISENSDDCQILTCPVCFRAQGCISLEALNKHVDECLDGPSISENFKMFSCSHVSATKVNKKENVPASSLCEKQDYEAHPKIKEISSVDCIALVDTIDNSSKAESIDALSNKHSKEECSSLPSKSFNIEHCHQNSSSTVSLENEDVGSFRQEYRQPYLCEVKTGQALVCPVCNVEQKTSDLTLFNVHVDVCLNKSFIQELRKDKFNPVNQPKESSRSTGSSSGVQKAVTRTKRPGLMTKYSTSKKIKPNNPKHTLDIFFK
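First, compounds were pin-transferred onto 10 nM Pol kappa. After 15 min at room temperature, substrate was added to 50 nM final. Fluorescence was then measured kinetically at 0 and 10 min.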
PI4K2A block – qHTS for small molecular inhibitors of PI4K2A | Phosphatidylinositol 4-kinase type 2-alpha (Homo sapiens), Q9BTU6 | purified PI4K2A, ADP-Glo luminescence, 1 h; hits give low values | activity change, negative = inhibition, % at 76.9 µM | hit rate 0.13% among 420,000 | AID 1346378, 2018; in the data active means activity change below about -50%; inconclusive means mostly about -30% to -49%;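 further: -100% = wells without enzyme as full effect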
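Compounds are screened against recombinant PI4K2A using PI as substrate and ATP, the latter dispensed at 300 microM. Reactions run one hour at ambient temperature before ADP-Glo detection; full inhibition defined by wells lacking enzyme.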
Pol beta inh – qHTS Assay for Inhibitors of DNA Polymerase Beta; hit rate 1.3% among 340,000; Pol beta primer extension/strand displacement, fluorescence kinetic; Potency, µM (doses to about 114 µM), for inactives: at the highest dose activity change, negative = inhibition, hits mostly inhibitors; AID 485314, 2010; P06746; further: potency means the concentration at half of the fitted maximal effect; on the % scale 0 is the no-effect control and ±100 the full control effect
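Pol beta (10 nM) and compounds were preincubated 15 min at room temperature, then 50 nM substrate (final) started primer extension/strand displacement. Reads were taken at 0 and 10 min; concentration-response data were fitted to a four-parameter Hill equation.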
GALK inh confirm – Confirmation Assay for Inhibitors of Human Galactokinase (GALK) | purified GALK, Kinase-Glo ATP depletion luminescence | Potency, µM (top dose mostly 115 µM), without a hit: at the top dose activity, negative = inhibition, most hits filed as inhibitors | AID 2015, 2009 | hit rate 70% among 150 | shares compounds with Pol eta inh-1
GALK redox cs – Confirmatory Assay for Inhibitors of Human Galactokinase (GALK): Phenol-HRP redox assay counterscreen; shares compounds with Pol eta inh-1; Phenol red-HRP H2O2 redox cycling, absorbance 600 nm; Potency, µM (series often up to 115 µM), for inactives: at the highest dose activity change, negative = H2O2 signal, usual class: inhibitors; hit rate 40% among 150
HEK293 tox – Secondary Assay for Inhibitors of Human Galactokinase (GALK): HEK-293 Cell Viability Assay | HEK-293 viability, ATP luminescence (CellTiter-Glo), 24/48 h | hit rate 10% among 170 | shares compounds with Pol eta inh-1 | AID 2547, 2010 | Potency, µM (titrated, usually from 46.1 µM), inactives show at the top dose activity change, negative = cytotoxicity, most hits filed as inhibitors; further: potency means the concentration at half of the fitted maximal effect; on the % scale 0 is the no-effect control and ±100 the full control effect
Pol kappa inh-2 – qHTS for Inhibitors of Polymerase Kappa: Confirmatory Assay for Cherry-picked Compounds; shares compounds with Pol eta inh-1; purified Pol-kappa, fluorescent strand-displacement substrate; Potency, µM, most hits filed as inhibitors; hit rate 76% among 920; further: potency means the concentration at half of the fitted maximal effect
Pol eta inh-2 – qHTS for Inhibitors of Polymerase Eta: Confirmatory Assay for Cherry-picked Compounds. shares compounds with Pol eta inh-1. Pol eta primer extension, TAMRA/BHQ fluorescence, 10 min. Potency, µM, most hits filed as inhibitors. hit rate 64% among 2,600. AID 720502, 2013; further: potency means the concentration at half of the fitted maximal effect
* hit, by the source's call; i = inactive; u = inconclusive; x = not tested or not shown; [ ] = dose if it differs, or a comment. Unless noted, the call rests on the fitted dose curve; in most records, active means well fitted curve in the direction sought with a large enough effect; inconclusive means small, poorly fitted or top-dose-only effect, or another doubt; inactive means no such curve, though single readings can be large; an effect the other way counts as inactive or inconclusive.

SMILES	PI5P4K alpha inh	POLI inh	Pol eta inh-1	Pol kappa inh-1	PI4K2A block	Pol beta inh	Pol eta inh-2	others
Nc1cc2c(cc1[N+](=O)[O-])OCO2	-60*	u	45µM*	u	-9	28µM*	u
COc1cc(NS(=O)(=O)c2ccc(N)cc2)nc(C)n1	x	x	x	x	-1	x	x
CCN[C@@H]1C[C@H](N)[C@@H](OC2OC(CN)=CCC2N)[C@H](O)[C@H]1O[C@H]1OC[C@](C)(O)[C@H](NC)[C@H]1O (stereo partly drawn)	x	x	x	x	i	x	x
CC(=O)OCC1=C(C(=O)O)N2C(=O)C(NC(=O)c3ccc(COc4c(C)cccc4Cl)o3)C2SC1 (stereo not drawn)	-28	28µM*	45µM*	u	-7	13µM*	43*
O=C(C[n+]1ccc2ccccc2c1)c1ccc(F)cc1	x	2%	x	-1%	x	x	x
O=C(O)/C(=C/c1ccco1)NC(=O)c1ccc(Br)o1	6	u	u	-44%	1	u	60*
O=C1ON=C(c2ccccc2)/C1=C/c1ccc(O)c(O)c1	-59*	u	22µM*	12%	-4	-17%	60*	GALK inh confirm=u;GALK redox cs=-16%;HEK293 tox=-3%
CC(C)(C)OC(=O)NCCCCC1=CC2=CC(=O)C(C)(O)C(=O)C2=CO1 (stereo not drawn)	-80*	50µM*	20µM*	79µM*	-25	x	60*
CCOC(=O)C1(C)C=C(Nc2cccc(C(=O)O)c2)C(=O)N1c1cccc(C(=O)O)c1 (stereo not drawn)	x	16%	-19%	8%	-11	-1%	x
COc1cc(/C=N/N=C2/NC(=O)C(CC(=O)O)S2)ccc1OCc1ccc(Cl)cc1 (stereo not drawn)	-9	0%	u	0%	2	-2%	x
O=C(Nc1cccnc1)c1ccc(NS(=O)(=O)c2cc([N+](=O)[O-])ccc2Cl)cc1	u	u	22µM*	-52%	-4	u	76*
O=C(/C=C\c1ccco1)NC(=S)Nc1ccccc1O	-53*	u	22µM*	u	-4	56µM*	u
COc1cc2nc(N3CCCCC3)nc(NC3CCN(C)CC3)c2cc1OC	x	-3%	x	-4%	x	x	x
Cc1oc(/N=C/c2cccc3ccccc23)c(C#N)c1C	x	22µM*	25µM*	u	-10	16%	48*
CSCCC(C(=O)OCC(=O)c1ccc(C)c(C)c1)N1C(=O)c2ccccc2C1=O (stereo not drawn)	6	-6%	-20%	-12%	-3	1%	x
CCCCC(=O)N/N=C/c1ccc(-c2ccc([N+](=O)[O-])cc2)o1	-5	39%	-2%	-16%	2	-17%	x
O=C(Cc1ccc(F)cc1)NCc1nc2cccnc2n1Cc1ccc(F)cc1	x	20%	-16%	-6%[60.1 µM]	-5	-4%	x
O=C(O)c1ccc(S(=O)(=O)N[C@@H](Cc2ccc(O)cc2)C(=O)O)cc1	x	x	x	x	x	x	38*	Pol kappa inh-2=11*
CCN(CCCCN1C(=O)c2ccccc2C1=O)c1ccc2c(c1)C(=O)N(C)C2=O	x	16µM*	50µM*	u	-10	-20%	u
O=C(NCc1ccccc1)C1=C[C@@H](c2ccc3c(c2)OCO3)C[C@@H](OCCCCO)O1	-13	-13%	0%	-9%	1	x	x
O=C1c2ccccc2C(=O)N1/N=C/c1ccc(O)c(O)c1	-12	u	u	u	5	u	60*
O=C(NNc1cc(Cl)cc(Cl)c1)c1sccc1Cl	x	15%	x	-1%	x	x	x
CCCC(=O)Nc1ccc2nc(SCCOc3ccccc3)sc2c1	x	11%	-16%	3%	2	14%	x
O=C(O)c1[nH]c2ccc(Cl)cc2c1CC(=O)N1CCN(C(=O)c2ccco2)CC1	u	u	7.1µM*	50µM*	1	13µM*	30*
Cc1cc2oc(C(=O)Nc3ccc(S(=O)(=O)Nc4onc(C)c4C)cc3)cc(=O)c2cc1Cl	8	u	-9%	-8%	-1	u	x
SMILES	PI5P4K alpha inh	POLI inh	Pol eta inh-1	Pol kappa inh-1	PI4K2A block	Pol beta inh	Pol eta inh-2	others
COc1cc(/C=C(/C#N)c2nc3ccccc3[nH]2)ccc1OCc1ccc(C(=O)O)o1	u	9%	5.6µM*	-19%	-6	u	48*
Cc1ccc(NC(=O)C(C)Sc2nc(-c3ccccc3)c(C#N)c(=O)[nH]2)c(C)c1 (stereo not drawn)	x	-11%	10%	-9%	0	u	x
COC(=O)c1ccccc1NC1=C/C(=N\S(=O)(=O)c2ccc(C(=O)O)cc2)c2ccccc2C1=O	u	1.1µM*	14µM*	u	-25	32µM*	x	GALK inh confirm=u;GALK redox cs=12µM*;HEK293 tox=u
CCCc1ccc(C(=O)NNc2ccc(F)cc2)cc1	6	53%	-24%	2%	3	-14%	x
CC(C)(C)CC(C)(C)N=C1Nc2ccc([N+](=O)[O-])cc2N[C@]12C[C@H]1CCCC(=O)N3CC[C@@H](C2)[C@@H]13	x	24%	x	5%	x	x	x
CC(C)CN(C[C@@H](OP(=O)(O)O)[C@H](Cc1ccccc1)NC(=O)O[C@@H]1CCOC1)S(=O)(=O)c1ccc(N)cc1	x	x	x	-5%[19.4 µM]	x	x	x
O=C(CSc1nc2c(cnn2-c2ccc(F)cc2)c(=O)[nH]1)Nc1ccc(Br)cc1	x	-5%	56µM*	-10%	-8	u	u	Pol kappa inh-2=17*
CCCCCn1c(=O)[nH]c2cc(C(=O)Nc3ccc(OC)c(OC)c3)ccc2c1=O	x	u	-1%	-29%	2	-24%	x

Screening data (PubChem)
